A selection: hits, their analogues and other compounds. The true share with any hit is near 12%.
CHX counter = counter-screen hit for Shiga toxin inhibitors, cycloheximide. cell reporter, cycloheximide protein synthesis inhibition counterscreen. max response, %. actives 12% (n = 300,000). AID 2314; in the data active = max response mostly above about 13%, no sharp cut-off; inactive = mostly below about 14%; also: read at 38.3 µM for the half of the compounds with a filed dose; 0% is about no effect
NS1 function inh = influenza NS1 inhibition; Potency, µM (top dose mostly 46.1 µM), for inactives: at the top dose activity, positive = more growth; actives 0.4% (n = 270,000); AID 2326; also: potency is read from the fitted curve at half-maximal effect; actives are rising curves; nearly all actives have a fitted effect of over 50% in size
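Compounds were scored for reversing the slow growth caused by influenza A NS1 in S. cerevisiae, measured by optical density at 600 nm. Assay medium contained 2% galactose at pH 6.0; NS1-free yeast of the same strain were the positive control.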
Shiga toxin inh = Shiga toxin inhibition | actives 9.2% (n = 290,000) | Vero cells, Shiga toxin protein synthesis inhibition reporter | inhibition, % at 38.7 µM; in the data active = inhibition mostly above about 28%, no sharp cut-off; inactive = mostly below about 43%; also: 0% is about no effect
SARS PLpro yeast-1 = SARS-CoV PLP inhibition in yeast | S. cerevisiae expressing SARS-CoV PLpro, growth rescue | Potency, µM (titrated, usually from 32.9 µM), inactives show at the highest dose activity, positive = growth rescue, most hits filed as activators | actives 0.19% (n = 330,000) | AID 485353; also: potency is read from the fitted curve at half-maximal effect; 0% is about no effect; nearly all actives have a fitted effect of over 55% in size
SARS PLpro yeast-2 = Validates SARS-CoV PLpro inhibitor hits in yeast | shares compounds with SARS PLpro yeast-1 | yeast expressing SARS-CoV PLpro, growth phenotype rescue | calls only | actives 19% (n = 1,000) | AID 652038; call rule not given here
Numbers without * were called inactive; i = inactive; ? = inconclusive; . = no result given; + = active, no number. Unless noted, calls follow the shape of the full dose curve.

SMILES	CHX counter	NS1 function inh	Shiga toxin inh	SARS PLpro yeast-1	SARS PLpro yeast-2
COc1ccc(C2CC(c3ccc(Br)cc3)=NN2C(=O)c2cccnc2)cc1 (centres undefined)	-6	-2%	-16	-60%	.
O=C(O)c1cc(NC(=O)c2ccc(Br)cc2)cc(NC(=O)c2ccc(Br)cc2)c1	-3	23%	-6	2%	.
COc1ccc(/C(N)=N/OC(=O)c2cccc([N+](=O)[O-])c2C)cc1OC	-3	-1%	-8	?	i
CCOC(=O)c1ccc(NC(=O)C2CCN(C(=O)c3ccc(OC)c(OC)c3)CC2)cc1	-1	0%	-9	?	i
COc1cccc(C(=O)CSc2nnc(-c3cc(OC)c(OC)c(OC)c3)o2)c1	1	1%	8	?	?
CC(C)(C)c1cc(N2CCOCC2)n2ncc(-c3ccccc3)c2n1	8	2%	12	4%	.
Cc1ncc(CO)c(/C=N/NC(=O)c2ccoc2C)c1O	.	.	.	2%	.
CCC(=O)N(C)CCc1cc2c(c(OC)c1/C=N/NC(=O)c1ccccc1O)OCO2	-2	19%	35	?	+
CN1C(=O)SC(Nc2ccccc2)C1=O (centres undefined)	1	-3%	-4	13µM*	i
Cc1nnc(NC(=O)CSCc2ccccc2)s1	4	26%	0	-2%	.
CC(OC(=O)Cc1c(F)cccc1Cl)C(=O)NC1(C#N)CCCCC1 (centres undefined)	.	.	.	-8%	.
Cc1ccc(-c2cc(C(=O)NCc3cnn(C)c3C)c3cc(Br)ccc3n2)cc1	8	8%	76	?	i
CCn1c(O)c(/C=N/NC(=O)c2ccncc2)c(=O)n(CC)c1=S	-2	15%	-8	?	i
CC(C)Oc1ccc(/C=N/NC(N)=S)cc1	61*	-6%	67*	?	+
CCNc1nc(OC)nc(N2CCC(Cc3ccccc3)CC2)n1	-1	0%	4	-11%	.
CC[C@H](C)[C@H](NC(N)=O)C(=O)NNC(=O)c1ccc(COc2cccc3cccnc23)cc1	4	-7%	34	21%	.
CCCn1c(NC(=O)c2cccc(C)c2C)nc2ccccc21	0	-59%	11	?	i
O=C(N/N=C/c1cc2ccccc2nc1Cl)/C(=C/c1cccs1)NC(=O)c1ccccc1	-4	27%	1	?	i
O=C(Nc1ccc(F)c(F)c1)c1ccccc1-c1ccccc1	-4	0%	0	14µM*	i
O=C(Nc1ccccc1)c1nnsc1S(=O)c1ccc(Cl)cc1 (centres undefined)	9	-154%	-26	-41%	.
COc1ccc(Cl)cc1-c1nc(-c2ccc(NC(=O)c3ccncc3)cc2)no1	.	-47%	.	.	.
Cc1ccc(OCC(=O)N/N=C\c2c(C)[nH]n(-c3ccccc3)c2=O)c([N+](=O)[O-])c1	-5	0%	-1	5.6µM*	+
COC(=O)Cc1csc(NC(=O)c2ccc3ncsc3c2)n1	.	.	.	-3%	.
CCC1=C(c2ccc(C)cc2)S(=O)(=O)N=C1N1CCC(C(=O)NCCCN2CCCCC2C)CC1 (centres undefined)	8	-12%	-10	?	.
CC(=O)c1cccc(CN2CCC(C(=O)Nc3ccc(Oc4cccnc4)cc3)CC2)c1	-1	11%	-6	?	i
SMILES	CHX counter	NS1 function inh	Shiga toxin inh	SARS PLpro yeast-1	SARS PLpro yeast-2
CC(=O)NC(CC(=O)Nc1ccc(S(=O)(=O)NC2=NCCCCC2)cc1)c1ccccc1 (centres undefined)	.	.	.	?	i
O=c1c2ccccc2nc(COc2ccccc2)n1/N=C/c1cc([N+](=O)[O-])ccc1O	7	-29%	12	5.6µM*	?
Cc1ccc(NC(=O)NCCCN2CCCC2=O)c(C)c1	1	9%	-12	1%	.
Cc1cc(C(=O)N/N=C/c2cc([N+](=O)[O-])ccc2O)c2ccccc2n1	-3	5%	-2	3.2µM*	i
Cc1ccc(C(C)C)c(OCc2ccc(C(=O)N/N=C/c3cccc(O)c3O)cc2)c1	29*	-32%	+	2.8µM*	?
CCCCn1nc(NC(=O)CC)c2cc3cc(OC)ccc3nc21	12	-3%	18	6%	.
Cn1cc(S(=O)(=O)CC(=O)N2CCc3ccccc32)c2ccccc21	-3	14%	13	15%	.
Cc1c(C(=O)Oc2ccc(F)cc2)sc2ncn(Cc3cccc(F)c3)c(=O)c12	-4	-3%	-2	?	i
O=C(Nc1nc(-c2ccccc2)cs1)c1ccc2c(=O)n3c(nc2c1)CCCCC3	0	?	-4	?	i
O=C(COc1ccccc1)NCc1nnc2c3ccccc3c(-c3ccccc3)nn12	-5	4%	-3	.	i
CCn1cc(C(=O)O)c(=O)c2cnc(N3CCN(C(=S)NC(=O)c4ccccc4Cl)CC3)nc21	-2	3%	-9	2%	.
COc1ccc(S(=O)(=O)N(CC(=O)N2CCN(c3ccccc3OC)CC2)c2ccccc2)cc1	9	?	6	4.5µM*	i
CCOC(=O)CSc1nc2c(sc(=S)n2Cc2ccco2)c(=O)n1-c1ccccc1	-3	?	-15	?	i
Cc1cc(C)c(S(=O)(=O)N2CCCOC2CNC(=O)C(=O)NCCCn2ccnc2)c(C)c1 (centres undefined)	-1	0%	-1	?	?
O[C@@H](c1cc([C@@]23C[C@H]4CC[C@@H]2C[C@H](C4)C3)nc2c(Cl)cc(Cl)cc12)C1CCCCN1 (some centres undefined)	.	-3%	.	.	.
CC(C)(C)OC(=O)C[C@H]1C/C=C\C[C@H](CC(=O)N(CCO)Cc2ccccc2)C(=O)N[C@@H](Cc2ccccc2)COC1=O	.	.	.	5%	.
O=C(CSc1nnc(SCc2ccccc2)s1)N/N=C/c1ccc(C(=O)O)cc1	-2	14%	9	1%	.
CC(C)n1cnnc1SCC(=O)NC(=O)c1ccccc1	.	.	.	?	i
COc1cc(C(=O)NC(=S)NNC(=O)c2cnccn2)cc(OC)c1OC	-4	-31%	2	?	i
COC(=O)CNC(c1ccccc1)c1cc(C)ccc1NC(=O)c1cccc(Cl)c1 (centres undefined)	-3	-37%	-11	?	i
COC(=O)C(=O)Nc1nnc(COc2ccccc2)s1	-2	-12%	1	1%	.
COc1ccc(S(=O)(=O)N(Cc2ccco2)Cc2cc3ccccc3[nH]c2=O)cc1	-5	5%	-2	-2%	.
Cc1ccc(-c2noc(COc3ccc4c(c3)OCO4)n2)cc1	-1	-1%	8	13µM*	i
CCc1nc(Cl)c(C#N)c2c1CCCC2	-9	1%	-14	4µM*	i
C[C@H](CO)N1C[C@H](C)[C@@H](CN(C)S(=O)(=O)c2ccccc2)Oc2c(NS(=O)(=O)c3ccccc3)cccc2C1=O	.	.	.	3%	.
O=C(O)CSc1c(-c2ccccc2)c2cc(Cl)ccc2[nH]c1=O	-3	27%	-4	?	i
CC(C)C(=O)NC(c1cccs1)c1cc([N+](=O)[O-])c2cccnc2c1O (centres undefined)	3	-5%	-4	?	i
O=C(NN=Cc1ccc(O)cc1O)c1ccccc1NS(=O)(=O)c1cccs1	.	.	.	1.1µM*	i
CCOc1ccc(/C=N/OCC(=O)NCc2ccc3c(c2)OCO3)cc1OC	-2	-3%	-1	7%	.
Cc1ccccc1OC(C)C(=O)NCCCN1CCOCC1 (centres undefined)	-4	-8%	-7	0%	.

Screening results deposited in PubChem BioAssay by National Center for Advancing Translational Sciences (NCATS).
